PubChem BioAssay AID1851 (National Center for Advancing Translational Sciences (NCATS), 2009)
Hit rate of the full screen: of about 16,000 compounds, about 4,000 (25%) were called active. Roughly 26% stayed inconclusive and do not appear here. A selection follows. A number with no mark means an inactive call. The call rests on the fitted dose curve; in most records, active means well fitted curve in the direction sought with a large enough effect; inconclusive means small, poorly fitted or top-dose-only effect, or effect the other way; inactive means no such curve, though single readings can be large or run the other way.
On the % scale 0 is the no-effect control and ±100 the full control effect.

The compounds below were run against Cytochrome P450 2C9 (Homo sapiens) (UniProt P11712) (assay: Cytochrome panel assay with activity outcomes). Conditions: recombinant CYP, pro-luciferin dealkylation, luminescence, p450-cyp2c9; series mostly up to 57.1 µM; activity, negative = inhibition: at the top concentration.
Sequence of Cytochrome P450 2C9 (Homo sapiens) (P11712 whole entry, looked up): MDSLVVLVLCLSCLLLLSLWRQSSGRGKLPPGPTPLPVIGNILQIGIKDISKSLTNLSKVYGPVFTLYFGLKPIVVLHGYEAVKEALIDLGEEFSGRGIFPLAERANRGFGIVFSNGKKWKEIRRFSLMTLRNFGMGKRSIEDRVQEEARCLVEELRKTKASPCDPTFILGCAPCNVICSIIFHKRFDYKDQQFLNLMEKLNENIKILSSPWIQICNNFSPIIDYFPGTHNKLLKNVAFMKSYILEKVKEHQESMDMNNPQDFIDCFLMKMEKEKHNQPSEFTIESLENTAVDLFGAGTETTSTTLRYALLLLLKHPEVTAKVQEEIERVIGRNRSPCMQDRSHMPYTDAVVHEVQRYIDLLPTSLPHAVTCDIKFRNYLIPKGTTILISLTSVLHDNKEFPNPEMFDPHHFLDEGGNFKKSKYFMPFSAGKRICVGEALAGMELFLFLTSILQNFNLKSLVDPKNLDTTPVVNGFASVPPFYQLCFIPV
For `COc1cc(C(=O)Nc2cc(C(F)(F)F)ccc2Cl)cc(OC)c1OC`, the AC50 was 8.91 µM (active).
With `Nc1nc(N)nc(CC(=O)O)n1` the “activity, negative = inhibition” value was -0.0515% [at 11.4 µM].
With `O=C(O)c1ccccc1-c1ccccc1C(=O)Nc1ccc2c(c1)Cc1cc(F)ccc1-2` the AC50 was 2.51 µM (active).
Work on `Cc1ccc(NC(=O)c2ccccc2C(=O)O)cc1C` yielded an activity, negative = inhibition of -16.6% [at 11.4 µM].
Work on `O=C(N[C@@]1(C(=O)O)C[C@@H]1c1ccccc1)c1ccccc1` yielded an activity, negative = inhibition of 5.78% [at 11.4 µM].
For `Cc1n[nH]c(=S)n1/N=C/c1ccccc1OCc1ccc(Cl)cc1`, the “activity, negative = inhibition” value was -9.86%.
In the case of `Nc1ncnc2c1nc(Sc1ccc(Cl)cc1)n2[C@@H]1O[C@H]2COP(=O)(O)O[C@@H]2[C@H]1O`, the “activity, negative = inhibition” value is reported as -10%.
With `Cc1noc(C)c1C(=O)N1CCC[C@@]2(CCN(C(=O)Nc3cccc(F)c3)C2)C1` the “activity, negative = inhibition” value was -5.02%.
Compound `CN(C)C(=O)c1ccc(-c2nc(NCc3cccnc3)c3ccccc3n2)cc1` has an activity, negative = inhibition of 8.86% [at 2.29 µM].
With `C[C@@H](C(=O)O)/C(=C/c1ccc2c(c1)OCO2)C(=O)O` the AC50 was 2.51 µM (active).
`O=C(CSc1nc2ccccc2s1)N1c2ccccc2Sc2ccc(C(F)(F)F)cc21` was tested, and the AC50 was 3.55 µM (active).
For `NCCS(=O)O`, the “activity, negative = inhibition” value was 8.02%.
Work on `CN(C)C(=O)c1ccc(-c2nc(Nc3ccccc3)c3ccccc3n2)cc1` yielded an activity, negative = inhibition of -13.3% [at 2.29 µM].
In the case of `Cc1nc2c([nH]1)c(=O)n(C)c(=O)n2Cc1ccco1`, the “activity, negative = inhibition” value is reported as 13.3%.
In the case of `O=S(=O)(c1ccccc1)N1CCCC1c1nc2ccccc2s1` (centres undefined), the AC50 is reported as 12.6 µM (active).
In the case of `Cc1cccc(OCCSCc2nc3ccccc3[nH]2)c1`, the AC50 is reported as 5.01 µM (active).
In the case of `N#Cc1cccc(-c2nc3cnc(N4CCNCC4)nc3n(C3CC3)c2=O)c1`, the AC50 is reported as 0.631 µM (active).
With `CC(=O)c1ccc(N2CCC(c3cc(-c4ccc(Cl)cc4Cl)n[nH]3)CC2)c([N+](=O)[O-])c1` the AC50 was 3.98 µM (active).
Compound `Clc1ccccc1NN(Cc1ccccn1)c1ccccc1Cl` has an activity, negative = inhibition of -64.2% [at 11.4 µM].
`COc1cc(C(=O)Nc2nc3ccc4nc(C)sc4c3s2)cc(OC)c1OC` was tested, and the “activity, negative = inhibition” value was -37.3%.
`COC(=O)Cn1cnc(=O)c(C#N)c1/C=C/N(C)C` was tested, and the “activity, negative = inhibition” value was -7.06%.
For `O=[N+]([O-])c1cccc(-c2nc(-c3ccccc3)c(-c3cccs3)[nH]2)c1`, the “activity, negative = inhibition” value was -24.6%.
With `Oc1c(C(O)(c2ccccc2)c2ccc3ccccc3c2O)ccc2ccccc12` the AC50 was 0.794 µM (active).
`CS(=O)(=O)Nc1cccc(-c2ccc3ncnc(Nc4ccc(F)cc4)c3c2)c1` showed an activity, negative = inhibition of -7.12% [at 2.29 µM].
With `CN1CCCN(C2C3CC4CC(C3)CC2C4)CC1` (centres undefined) the “activity, negative = inhibition” value was -1.21%.
In the case of `CC(C)(N=NC(C)(C)C1=NCCN1)C1=NCCN1`, the activity, negative = inhibition is reported as 3.47% [at 11.4 µM].
`CCOC(=O)C(C)Sc1ncc(OC)c(Sc2ccc(Cl)cc2)n1` (centres undefined) was tested, and the AC50 was 2.51 µM (active).
With `O=C(O)C1CC2(C1)CC(C(=O)O)C2` (centres undefined) the activity, negative = inhibition was -3% [at 11.4 µM].
`O=C(O)c1ccc(C(=O)O)c(C(=O)O)c1.[NH-][C@@H]1CCCC[C@@H]1[NH-].[Pt]` showed an activity, negative = inhibition of 0.225% [at 11.4 µM].
With `O=c1ccnc(SCc2ccc(Cl)cc2)[nH]1` the activity, negative = inhibition was -29.9% [at 11.4 µM].
With `CCc1ccc(NC(=O)Cn2nc(C(F)(F)F)c3c2CCC3)cc1` the “activity, negative = inhibition” value was -29%.
With `O=C(NCc1ccco1)Nc1cccs1` the AC50 was 11.2 µM (active).
With `Cc1ccc(-n2nc3c(c2NC(=O)c2cccs2)CSC3)cc1` the AC50 was 3.55 µM (active).
For `COC(=O)[C@@]1(Cc2ccccc2)[C@H]2c3cc(C(=O)N4CCCC4)n(Cc4ccc(C)o4)c3C[C@H]2CN1C(=O)c1ccccc1`, the AC50 was 1 µM (active).
`CCCC(=O)Nc1nc(-c2ccc3c(c2)CCN3S(C)(=O)=O)cs1` was tested, and the “activity, negative = inhibition” value was -27.5%.
`c1cncc(-c2ccc3ncnc(NC4CCNCC4)c3c2)c1` was tested, and the activity, negative = inhibition was 12.8% [at 2.29 µM].
For `Fc1ccc2c(c1)C(c1ccncc1)=NNC(c1ccc(Cl)cc1)=N2`, the AC50 was 0.282 µM (active).
`FC(F)(F)c1ccccc1-c1cncnc1NCc1cccs1` gave an activity, negative = inhibition of -5.24% [at 2.29 µM].
For `CCn1nc(C)c(NC(=O)/C=C/c2cnn(C)c2C)c1C`, the “activity, negative = inhibition” value was 6.79%.
For `C/C(=N\NC(=O)c1cccc(Cl)c1)c1cccc(NC(=O)C(C)C)c1`, the “activity, negative = inhibition” value was -1.8%.
For `CC(C)c1nnc(NC(=O)c2sc3ccccc3c2Cl)s1`, the AC50 was 12.6 µM (active).
In the case of `Cc1nc2ccccc2nc(C)c1=NO`, the “activity, negative = inhibition” value is reported as 18.4%.
In the case of `O=C(O)[C@H]1C[C@H](C(=O)O)N1`, the “activity, negative = inhibition” value is reported as 24.8%.
`CC(C)(C)COS(=O)OCC(C)(C)C` showed an activity, negative = inhibition of -7.38% [at 11.4 µM].
With `O=C(OC1CCN(c2ccc([N+](=O)[O-])cc2)CC1)c1ccccc1` the AC50 was 0.631 µM (active).
In the case of `COc1ncc2nc(-c3cc(F)cc(F)c3)c(=O)n(CCC#N)c2n1`, the “activity, negative = inhibition” value is reported as -11.8%.
`O=C(COC(=O)c1cccc(S(=O)(=O)N2CCOCC2)c1)Nc1nc(-c2ccccc2Cl)cs1` was tested, and the AC50 was 4.47 µM (active).
Compound `CN(C)C(=O)c1ccc(-c2nc(Nc3ccncc3)c3ccccc3n2)cc1` has an activity, negative = inhibition of -8.55% [at 2.29 µM].
`CCOC(=O)N1CCN(C(=O)c2ccc3nc(SCc4ccc(F)cc4)n(C)c3c2)CC1` was tested, and the AC50 was 1.58 µM (active).
Compound `CCC(=O)OCN1C(=O)C=CC1=O` has an activity, negative = inhibition of 22.6% [at 11.4 µM].
In the case of `CCc1c2c(nc3ccc(OC)cc13)COC2`, the “activity, negative = inhibition” value is reported as -18.7%.
With `COc1ccc(C(=O)Nc2nc3c(s2)Cc2cc(OC)ccc2-3)cc1` the AC50 was 5.62 µM (active).
For `CCOC(=O)Cn1c(-c2ccccc2)nc2ccccc2c1=O`, the AC50 was 2 µM (active).
For `c1c[nH]c(CN2CCOCC2)n1`, the “activity, negative = inhibition” value was -9.4% [at 11.4 µM].
